Data taken from PubChem BioAssay.
Results filed as inconclusive are left out. The source made the active and inactive calls. Rule as the data show it, unless noted: active = response above about 15%; inactive = the rest.

Key:
[1] = yeast TOR pathway RPL19A-GFP modulators, primary screen, cell-based, S. cerevisiae, multiplex flow cytometry (AID 1862; in the data active = percent of DMSO control GFP below about 86%;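 also: lower values mimic rapamycin by blocking the RPL19A rise seen in DMSO cells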); conditions: S. cerevisiae RPL19A-GFP strain, flow cytometry fluorescence, 3 h; at 10 µM; stronger effect = lower value
[2] = modulators of MEP2-GFP levels in yeast, primary screen, S. cerevisiae, multiplex flow cytometry (AID 1867;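 active = GFP response, as percent of the DMSO control, above the screen-wide mean plus 3 SD, about 139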;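 also: median GFP channel fluorescence of barcode-gated MEP2-GFP cells measured by flow cytometry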); conditions: S. cerevisiae MEP2-GFP strain, 3 h, at 10 µM, stronger effect = higher value, 100% means same as DMSO wells
[3] = modulators of CIT2-GFP expression in yeast, primary screen, S. cerevisiae, GFP fusion, multiplex flow cytometry (AID 1870;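 active = percent response above a set limit, the screen-wide mean plus 3 SD, cut at about 130% in these data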;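 also: barcoded CIT2-GFP strain pooled with four other GFP strains with rapamycin as positive control; median GFP fluorescence per well over plate mean of DMSO wells so 100% = DMSO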); conditions: 3 h, at 10 µM, stronger effect = higher value
[4] = modulators of LAP4-GFP expression in yeast, primary screen, S. cerevisiae, multiplex flow cytometry (AID 1873;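 active = GFP signal, as percent of the solvent control, above the screen mean plus 3 SD, about 149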); conditions: 3 h, at 10 µM, stronger effect = higher value
[5] = modulators of AGP1-GFP expression in yeast TOR pathway, primary screen, cell-based, multiplex flow cytometry, S. cerevisiae (AID 1887;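 active = GFP signal above the screen-wide mean plus 3 SD, that is over about 124.5% of the solvent control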;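 also: AGP1-GFP fusion strain of S. cerevisiae within a five-strain barcoded multiplex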); conditions: 3 h, at 10 µM, stronger effect = higher value
[6] = inhibitors of CD8+ T cell-vesicle binding, pilot screen, LFA-1/ICAM-1 modulator project, MLPCN validation set, flow cytometry (AID 2523;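 active = response below a set limit, under 55% cells CD8-positive and vesicle-bound, and CD8 cells' 90th-percentile brightness under 279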;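 as to vesicle binding response: mean PE anti-B7-1 fluorescence of CD8+ cells relative to row control; 100% = QL9-loaded vesicles with DMSO vehicle in the same plate row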); conditions: 2C mouse CD8+ T cells, at 7 µM, stronger effect = lower value; double positive events: measured here: CD8+/vesicle+ event percentage
[7] = molecular target: Integrin beta-1 (Homo sapiens) + Integrin alpha-4 (Homo sapiens) (UniProt P13612+P05556); test: inhibition of HUTS-21 binding to VLA-4, pilot screen, VLA-4 allosteric modulator project, U937 cells, HUTS-21 mAb, flow cytometry, validation set (AID 2674;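 active = inhibition above 50%, about 3 SD of the validation set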;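 also: antibody binding induced by the VLA-4 ligand LDV present at three times its Kd; 0% = LDV ligand with antibody and no compound and 100% = antibody without LDV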); conditions: HUTS-21 LIBS mAb binding, at 6.7 µM, stronger effect = higher value, binding induced by LDV ligand
[8] = superoxide lowering in aged yeast cells, pilot screen, validation compound set (AID 2706;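 active = superoxide response below 65% of plate, a cut near 3 SD across the whole screen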;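 also: yeast exposed to compound for one week at 30 degrees C before staining; 100% = mean of all compound wells on the same plate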); conditions: S. cerevisiae aging, superoxide DHE fluorescence; at 10 µM; stronger effect = lower value
[9] = molecular target: Beta-adrenergic receptor kinase 1 (Homo sapiens) (UniProt P25098); test: GRK2 binders displacing RNA aptamer, biochemical, validation, human GRK2, bead flow cytometry (AID 488806;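 active = aptamer binding inhibition above 30%, about 3 SD of noise from non-fluorescent compounds; inactive = inhibition at or below 30%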); conditions: bead-bound GRK2, FAM-aptamer displacement, at 10 µM, stronger effect = higher value
[10] = molecular target: Beta-2 adrenergic receptor (Homo sapiens) (UniProt P07550); test: beta2AR agonists driving receptor internalization, pilot screen, cell-based, FAP fluorogen, flow cytometry, validation set (AID 504459;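 active = percent response above 42, roughly 3 SD of non-fluorescent test compounds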;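 also: agonist-driven loss of surface beta2AR via internalization measured by FAP dye flow cytometry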); conditions: Am2.2-beta2AR cells, FAP surface receptor flow cytometry; at 10 µM; stronger effect = higher value
[11] = molecular target: AP-2 complex subunit beta (Homo sapiens) (UniProt P63010); test: inhibitors of arrestin peptide binding to AP2, pilot screen, biochemical, validation set, GST-AP2 beads, flow cytometry (AID 504541;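 active = inhibition above 54%, about 3 SD of non-fluorescent compounds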;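 also: AP2 carries R879A mutation and is captured from E. coli lysate; bead-bound FITC arrestin peptide fluorescence measuring arrestin peptide binding to AP2; 0% = DMSO wells and 100% = excess unlabeled arrestin peptide control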); conditions: FITC arrestin peptide, at 10 µM, stronger effect = higher value, AP2 beta2 appendage fragment, R879A mutant
[12] = yeast V-ATPase proton transport modulators, S. cerevisiae, pHLuorin, HTS validation (AID 504600);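 also: plate controls were DMSO for no effect and reference compound for full effect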; conditions: S. cerevisiae pHLuorin cytosolic pH, at 10 µM, stronger effect = higher value
[13] = system: anti-desmoglein-3 scFv antibody binding to human DSG3; test: inhibitors of anti-DSG3 scFv binding to DSG3, pilot screen, biochemical, validation compound set, bead-based, flow cytometry (AID 588368;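 active = binding below the plate cutoff, the plate median minus 3 SD, with a reading above zero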;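 also: signal is the median channel fluorescence of bead-bound GFP antibody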); conditions: Protein G beads, DSG3-Fc, scFv-GFP binding, at 10 µM, stronger effect = lower value
[14] = inhibitors of fungal efflux pumps CDR1, CDR2, MDR1, pilot screen, validation compound set, multiplex, phenotypic (AID 588506;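 active = efflux inhibition above 0.42, the validation set average plus 4 SD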;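 also: Nile Red retained in cells so higher fluorescence means more efflux inhibition; 0 = negative control wells and 1 = enniatin B 25 µM full block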); conditions: S. cerevisiae pump-expressing triplex, Nile Red efflux flow cytometry; at 10 µM; stronger effect = higher value; the pumps come from Candida albicans
[15] = molecular target: ATP-binding cassette sub-family B member 6 (Homo sapiens) (UniProt Q9NP58); test: ABCB6 transporter inhibitors, pilot screen, K562-ABCB6 cells, flow cytometry, validation set (AID 588550;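 active = inhibition above the screen-wide mean plus 3 SD, about 51%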;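 also: 0% = DMSO wells and 100% = benzethonium chloride 70 µM positive control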); conditions: K562-ABCB6 porphyrin accumulation, 1 h, at 10 µM, stronger effect = higher value
[16] = promoters of myeloid differentiation in arrested cells, primary screen, cell-based, GFP/MAC1 double positive, flow cytometry, validation set (AID 588685;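 active = differentiation response of at least 50%, scaled between solvent and reference control, from cells with both markers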;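 also: compound exposure lasts four days before antibody staining and flow analysis; 0% = DMSO wells and 100% = 5 µM fulvestrant positive control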); conditions: ER-HoxA9 marrow cells, stronger effect = higher value, normalized: vehicle 0, fulvestrant 100

Integrin beta-1 (Homo sapiens) + Integrin alpha-4 (Homo sapiens), sequence (P05556 whole entry, looked up): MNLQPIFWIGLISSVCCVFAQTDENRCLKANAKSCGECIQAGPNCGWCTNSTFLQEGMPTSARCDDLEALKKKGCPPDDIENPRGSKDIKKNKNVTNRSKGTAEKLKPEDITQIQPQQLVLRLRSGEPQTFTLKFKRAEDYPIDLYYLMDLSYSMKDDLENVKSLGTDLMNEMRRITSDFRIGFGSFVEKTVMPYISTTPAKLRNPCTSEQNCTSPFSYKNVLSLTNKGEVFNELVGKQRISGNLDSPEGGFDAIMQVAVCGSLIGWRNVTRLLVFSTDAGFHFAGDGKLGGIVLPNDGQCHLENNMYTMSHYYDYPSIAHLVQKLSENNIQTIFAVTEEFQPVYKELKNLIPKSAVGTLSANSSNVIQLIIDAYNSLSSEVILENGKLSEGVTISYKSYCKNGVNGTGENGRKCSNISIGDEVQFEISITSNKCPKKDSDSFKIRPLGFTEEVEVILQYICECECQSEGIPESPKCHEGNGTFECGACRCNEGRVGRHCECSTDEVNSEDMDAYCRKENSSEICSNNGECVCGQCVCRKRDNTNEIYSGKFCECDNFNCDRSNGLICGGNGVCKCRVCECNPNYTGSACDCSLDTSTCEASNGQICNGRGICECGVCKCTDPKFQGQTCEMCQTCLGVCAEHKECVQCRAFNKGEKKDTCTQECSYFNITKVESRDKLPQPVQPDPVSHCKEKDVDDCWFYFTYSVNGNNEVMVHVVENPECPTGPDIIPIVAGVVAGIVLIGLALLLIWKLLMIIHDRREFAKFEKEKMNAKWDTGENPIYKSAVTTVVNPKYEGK
Integrin beta-1 (Homo sapiens) + Integrin alpha-4 (Homo sapiens), sequence (P13612 whole entry, looked up): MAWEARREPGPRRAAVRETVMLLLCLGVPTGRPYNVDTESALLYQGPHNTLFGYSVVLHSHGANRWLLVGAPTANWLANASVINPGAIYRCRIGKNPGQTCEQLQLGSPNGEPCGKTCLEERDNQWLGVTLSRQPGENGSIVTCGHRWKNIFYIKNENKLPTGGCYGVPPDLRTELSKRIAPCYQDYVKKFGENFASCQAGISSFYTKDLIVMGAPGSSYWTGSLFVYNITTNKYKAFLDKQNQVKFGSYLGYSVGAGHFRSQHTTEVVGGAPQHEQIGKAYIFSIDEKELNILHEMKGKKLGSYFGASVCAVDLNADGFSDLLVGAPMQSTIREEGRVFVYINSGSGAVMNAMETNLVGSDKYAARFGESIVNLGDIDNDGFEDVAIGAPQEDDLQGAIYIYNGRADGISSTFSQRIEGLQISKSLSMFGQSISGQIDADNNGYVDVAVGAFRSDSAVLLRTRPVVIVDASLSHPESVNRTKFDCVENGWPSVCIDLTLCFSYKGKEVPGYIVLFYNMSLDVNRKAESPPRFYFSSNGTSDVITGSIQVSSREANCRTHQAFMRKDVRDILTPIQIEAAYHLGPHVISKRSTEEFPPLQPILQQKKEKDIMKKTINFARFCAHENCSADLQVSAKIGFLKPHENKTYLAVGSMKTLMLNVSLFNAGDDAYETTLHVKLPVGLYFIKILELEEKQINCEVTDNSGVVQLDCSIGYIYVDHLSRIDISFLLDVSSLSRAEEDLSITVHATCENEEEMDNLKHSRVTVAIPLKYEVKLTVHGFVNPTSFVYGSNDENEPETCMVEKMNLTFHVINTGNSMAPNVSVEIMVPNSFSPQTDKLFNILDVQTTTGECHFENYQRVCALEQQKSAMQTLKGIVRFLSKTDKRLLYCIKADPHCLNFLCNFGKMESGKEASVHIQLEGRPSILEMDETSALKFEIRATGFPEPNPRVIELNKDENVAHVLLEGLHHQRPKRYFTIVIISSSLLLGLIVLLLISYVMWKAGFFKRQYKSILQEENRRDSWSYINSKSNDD
Beta-adrenergic receptor kinase 1 (Homo sapiens), sequence (P25098 whole entry, looked up): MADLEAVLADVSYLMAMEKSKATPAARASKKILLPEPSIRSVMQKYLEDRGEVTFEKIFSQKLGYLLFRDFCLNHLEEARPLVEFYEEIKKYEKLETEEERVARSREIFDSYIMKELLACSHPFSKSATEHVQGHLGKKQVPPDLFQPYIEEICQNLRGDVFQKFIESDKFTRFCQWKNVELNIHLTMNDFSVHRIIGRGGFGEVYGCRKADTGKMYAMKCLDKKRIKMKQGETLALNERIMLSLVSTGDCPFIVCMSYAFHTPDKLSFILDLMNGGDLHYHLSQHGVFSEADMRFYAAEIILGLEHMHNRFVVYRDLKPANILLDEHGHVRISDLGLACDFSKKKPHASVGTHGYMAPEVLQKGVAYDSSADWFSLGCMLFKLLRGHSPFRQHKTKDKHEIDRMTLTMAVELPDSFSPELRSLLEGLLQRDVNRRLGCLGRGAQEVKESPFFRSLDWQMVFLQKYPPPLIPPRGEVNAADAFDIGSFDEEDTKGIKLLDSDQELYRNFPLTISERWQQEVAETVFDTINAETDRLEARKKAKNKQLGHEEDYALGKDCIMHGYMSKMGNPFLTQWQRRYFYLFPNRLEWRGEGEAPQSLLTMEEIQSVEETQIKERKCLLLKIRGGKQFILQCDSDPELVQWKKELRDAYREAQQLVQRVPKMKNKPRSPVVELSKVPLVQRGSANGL
ATP-binding cassette sub-family B member 6 (Homo sapiens), sequence (Q9NP58 whole entry, looked up): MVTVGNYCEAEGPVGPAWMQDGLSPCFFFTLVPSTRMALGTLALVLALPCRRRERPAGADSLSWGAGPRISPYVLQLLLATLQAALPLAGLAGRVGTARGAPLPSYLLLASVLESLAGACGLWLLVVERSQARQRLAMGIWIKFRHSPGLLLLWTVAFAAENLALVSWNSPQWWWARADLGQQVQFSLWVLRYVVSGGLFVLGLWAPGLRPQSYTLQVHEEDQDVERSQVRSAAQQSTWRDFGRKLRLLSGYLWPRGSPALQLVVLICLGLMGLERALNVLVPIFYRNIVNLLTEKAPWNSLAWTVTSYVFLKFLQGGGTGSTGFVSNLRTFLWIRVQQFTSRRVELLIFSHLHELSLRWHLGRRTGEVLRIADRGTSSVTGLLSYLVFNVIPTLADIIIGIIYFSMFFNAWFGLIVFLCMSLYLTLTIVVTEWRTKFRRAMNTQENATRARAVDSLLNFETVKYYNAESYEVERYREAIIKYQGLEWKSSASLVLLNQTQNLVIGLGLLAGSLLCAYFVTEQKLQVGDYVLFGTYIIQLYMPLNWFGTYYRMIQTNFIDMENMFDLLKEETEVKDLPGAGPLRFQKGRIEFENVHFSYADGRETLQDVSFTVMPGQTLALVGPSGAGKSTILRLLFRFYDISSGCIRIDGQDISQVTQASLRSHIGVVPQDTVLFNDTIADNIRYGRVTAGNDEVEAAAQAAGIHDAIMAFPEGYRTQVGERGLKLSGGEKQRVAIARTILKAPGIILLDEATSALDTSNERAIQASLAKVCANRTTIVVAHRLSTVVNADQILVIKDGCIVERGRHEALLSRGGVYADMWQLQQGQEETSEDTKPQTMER
AP-2 complex subunit beta (Homo sapiens), sequence (P63010 whole entry, looked up, the tested form may be a part, one chain of several): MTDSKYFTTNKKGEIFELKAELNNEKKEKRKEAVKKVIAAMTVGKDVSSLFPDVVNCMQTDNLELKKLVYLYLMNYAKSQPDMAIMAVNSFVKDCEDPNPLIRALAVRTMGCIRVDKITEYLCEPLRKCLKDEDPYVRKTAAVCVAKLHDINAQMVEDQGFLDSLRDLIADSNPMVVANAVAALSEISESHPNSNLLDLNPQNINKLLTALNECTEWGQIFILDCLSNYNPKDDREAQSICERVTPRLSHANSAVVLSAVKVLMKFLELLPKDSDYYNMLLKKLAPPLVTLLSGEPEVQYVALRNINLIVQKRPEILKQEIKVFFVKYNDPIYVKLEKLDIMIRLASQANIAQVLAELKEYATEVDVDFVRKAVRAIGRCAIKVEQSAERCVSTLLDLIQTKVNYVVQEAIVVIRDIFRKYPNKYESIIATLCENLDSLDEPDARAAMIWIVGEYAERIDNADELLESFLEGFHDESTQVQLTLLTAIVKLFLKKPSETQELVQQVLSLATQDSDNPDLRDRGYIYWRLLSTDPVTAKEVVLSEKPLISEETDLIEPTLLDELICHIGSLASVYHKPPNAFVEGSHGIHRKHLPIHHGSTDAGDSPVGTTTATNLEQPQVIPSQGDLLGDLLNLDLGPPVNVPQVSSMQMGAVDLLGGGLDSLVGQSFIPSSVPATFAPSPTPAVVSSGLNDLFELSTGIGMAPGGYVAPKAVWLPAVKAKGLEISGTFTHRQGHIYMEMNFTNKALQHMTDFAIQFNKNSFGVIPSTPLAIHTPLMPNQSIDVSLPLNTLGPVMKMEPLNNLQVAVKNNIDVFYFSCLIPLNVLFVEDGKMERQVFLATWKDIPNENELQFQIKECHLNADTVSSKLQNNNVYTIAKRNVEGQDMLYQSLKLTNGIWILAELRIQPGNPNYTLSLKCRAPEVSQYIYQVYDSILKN
Beta-2 adrenergic receptor (Homo sapiens), sequence (P07550 whole entry, looked up): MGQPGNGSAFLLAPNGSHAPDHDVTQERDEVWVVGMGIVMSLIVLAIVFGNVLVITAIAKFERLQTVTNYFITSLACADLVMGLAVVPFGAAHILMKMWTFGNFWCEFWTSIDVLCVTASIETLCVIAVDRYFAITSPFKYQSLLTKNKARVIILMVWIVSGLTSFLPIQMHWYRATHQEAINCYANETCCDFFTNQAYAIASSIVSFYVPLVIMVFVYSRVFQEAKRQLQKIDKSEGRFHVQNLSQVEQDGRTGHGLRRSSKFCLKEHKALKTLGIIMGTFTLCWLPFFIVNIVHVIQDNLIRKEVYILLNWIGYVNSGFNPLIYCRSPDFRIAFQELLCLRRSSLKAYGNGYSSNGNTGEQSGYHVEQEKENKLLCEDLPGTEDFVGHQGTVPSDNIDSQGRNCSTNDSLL

| Structure (SMILES) | percent of DMSO control GFP [1] | GFP response vs DMSO [2] | percent response of DMSO control [3] | GFP response vs DMSO [4] | GFP response, % of DMSO [5] | double positive events [6] | vesicle binding response [6] | inhibition [7] | superoxide response (% of plate) [8] | aptamer binding inhibition [9] | response [10] | inhibition [11] | response [12] | binding (% of control) [13] | efflux inhibition (fraction of control) [14] | inhibition [15] | differentiation response [16] |
| --- | --- | --- | --- | --- | --- | --- | --- | --- | --- | --- | --- | --- | --- | --- | --- | --- | --- |
| COc1cc(C2NCCc3c2[nH]c2ccccc32)ccc1OC(C)C (configuration not stated) | 105% (inactive) | 103% (inactive) | 106% (inactive) | 90.4% (inactive) | 104% (inactive) | 58.1% | 85.7% (inactive) | 5.61% (inactive) | 95.7% (inactive) | 0% (inactive) | 9.28% (inactive) | 1.29% (inactive) | 0.8% (inactive) | 104% (inactive) | 0.08 (inactive) | 9% (inactive) | -10.4% (inactive) |
| CCOc1ccc(N2C(=O)CC(NCCNc3ccc([N+](=O)[O-])cn3)C2=O)cc1 (configuration not stated) | 103% (inactive) | 95.6% (inactive) | 106% (inactive) | 98% (inactive) | 93% (inactive) | 53.2% | 145% (inactive) | 15% (inactive) | 94.4% (inactive) | 0% (inactive) | 1.65% (inactive) | -8.05% (inactive) | 4.15% (inactive) | 98.8% (inactive) | 0.06 (inactive) | 8% (inactive) | -4.57% (inactive) |
| O=C(O)CCCc1ccccc1 | 104% (inactive) | 96.2% (inactive) | 115% (inactive) | 76.9% (inactive) | 99.7% (inactive) | 61.7% | 264% (inactive) | -4.6% (inactive) | 107% (inactive) | 5% (inactive) | -7.69% (inactive) | -6% (inactive) | 2.2% (inactive) | 96.1% (inactive) | 0.02 (inactive) | 19% (inactive) | 0.24% (inactive) |
| COc1ccc(C2OC(=O)Cc3cc(OC)c(OC)cc32)cc1 (configuration not stated) | 90.6% (inactive) | 127% (inactive) | 91.3% (inactive) | 82.5% (inactive) | 88% (inactive) | 63.4% | 177% (inactive) | -6.15% (inactive) | 94.5% (inactive) | 2% (inactive) | -3.02% (inactive) | -4.51% (inactive) | -1.1% (inactive) | 103% (inactive) | -0.38 (inactive) | 7% (inactive) | 3.28% (inactive) |
| CN(C)C(=O)Oc1ccc[n+](C)c1 | 102% (inactive) | 106% (inactive) | 94.2% (inactive) | 94.7% (inactive) | 95.9% (inactive) | 62.3% | 1200% (inactive) | 0.58% (inactive) | 104% (inactive) | 4% (inactive) | 0.34% (inactive) | 16.8% (inactive) | -1.45% (inactive) | 103% (inactive) | -0.1 (inactive) | 13% (inactive) | -1.71% (inactive) |
| O=C1C(=O)N2C(=C1C(=O)N1CCCCCC1)c1ccccc1CC21CCCC1 | 92.2% (inactive) | 109% (inactive) | 86.3% (inactive) | 120% (inactive) | 99.8% (inactive) | 59.4% | 201% (inactive) | 9.13% (inactive) | 115% (inactive) | 3% (inactive) | -8.46% (inactive) | 31.8% (inactive) | -1.64% (inactive) | 105% (inactive) | -0.13 (inactive) | 3% (inactive) | 5.6% (inactive) |
